HepG2 tox-1 – qHTS for Inhibitors of TGF-b: Cytotox Counterscreen; HepG2 CAGA-GFP viability, ATP luminescence, 18 h; Potency, µM (top dose mostly 46.1 µM), inactives show at the top dose activity change, negative = cytotoxicity, hits mostly cytotoxic; hit rate 0.76% among 410,000; further: potency means the concentration at half of the fitted maximal effect
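HepG2 CAGA-GFP cells (1000/well, DMEM with 1% FBS) received compound, then TGF-beta at 500 pg/mL final, and were incubated 18 hours at 37 degrees C. Viability was read by CellTiter-Glo luminescence. Media-only wells were set as complete cell-killing and DMSO as no toxicity.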
TDP1 inh – qHTS Assay for Inhibitors of Tyrosyl-DNA Phosphodiesterase (TDP1); recombinant TDP1, AlphaScreen DNA substrate cleavage; Potency, µM (titrated, usually from 130 µM), for inactives: at the highest dose activity change, negative = inhibition, most hits filed as inhibitors; hit rate 0.28% among 350,000; further: potency means the concentration at half of the fitted maximal effect; on the % scale 0 is the no-effect control and ±100 the full control effect; nearly all actives have a fitted effect of over 40% in size
Target sequence (Q9NUW8 whole entry, looked up): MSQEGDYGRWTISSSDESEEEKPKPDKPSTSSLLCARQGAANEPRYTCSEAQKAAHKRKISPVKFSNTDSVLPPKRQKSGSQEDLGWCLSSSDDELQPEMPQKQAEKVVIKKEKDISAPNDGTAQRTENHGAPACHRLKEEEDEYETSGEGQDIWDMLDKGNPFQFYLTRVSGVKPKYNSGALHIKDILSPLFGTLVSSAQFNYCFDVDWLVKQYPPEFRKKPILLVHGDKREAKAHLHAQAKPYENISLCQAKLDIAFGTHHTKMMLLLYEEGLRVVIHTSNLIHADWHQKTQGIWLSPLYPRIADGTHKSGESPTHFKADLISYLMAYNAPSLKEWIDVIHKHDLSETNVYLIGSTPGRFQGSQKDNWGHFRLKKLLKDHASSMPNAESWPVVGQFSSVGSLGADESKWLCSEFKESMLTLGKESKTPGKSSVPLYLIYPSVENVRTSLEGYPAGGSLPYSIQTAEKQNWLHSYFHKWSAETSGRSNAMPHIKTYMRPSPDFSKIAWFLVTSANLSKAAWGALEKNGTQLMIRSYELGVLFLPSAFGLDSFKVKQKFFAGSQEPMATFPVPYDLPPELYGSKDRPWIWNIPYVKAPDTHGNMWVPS
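Recombinant E. coli-expressed Tdp1 (1 nM) preincubated with compound 15 min at RT, then 5'-biotin/3'-phosphotyrosine-FITC DNA substrate (15 nM) added for 5 min. AlphaScreen beads (10 ug/ml) added, 10 min RT; tyrosine-FITC cleavage read as signal loss.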
TGFb SMAD3 inh – qHTS for Inhibitors of TGF-b. HepG2 CAGA-GFP TGF-b/SMAD3 reporter, GFP fluorescence, 18 h; TGF-beta stimulated, 500 pg/mL final. Potency, µM (highest dose often 46.1 µM), for inactives: at the top dose activity, negative = inhibition, actives largely listed as inhibitors. hit rate 1.2% among 410,000. AID 588855, 2011; further: potency means the concentration at half of the fitted maximal effect; on the % scale 0 is the no-effect control and ±100 the full control effect; nearly all actives have a fitted effect of over 65% in size
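GFP signal (ex488/em500-530) from TGF-beta-stimulated HEPG2 CAGA-GFP cells, 500 pg/mL final, 18 h at 37 degrees C in DMEM plus 1% FBS, normalized to unstimulated and DMSO-stimulated controls.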
IL-1B inflam inh – qHTS for Inhibitors of Inflammasome Signaling: IL-1-beta AlphaLISA Primary Screen; THP-1 LPS/ATP IL-1B secretion, AlphaLISA, 16 h; active compounds read low; activity change, % at 57.5 µM; hit rate 4.7% among 360,000; AID 743279, 2014; in the data active means activity change below about -50%; inconclusive means mostly about -30% to -49%; further: on the % scale 0 is the no-effect control and ±100 the full control effect
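Secreted IL-1B measured by AlphaLISA bead assay after 16 h compound exposure of THP-1 cells; compounds (final up to 57.5 uM) added 1 h before LPS (250 ng/mL) and ATP (1.25 mM) stimulation; lower signal means less secretion.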
DT40 TDP1 CPT – qHTS for Inhibitors of human tyrosyl-DNA phosphodiesterase 1 (TDP1): qHTS in cells in presence of CPT; chicken DT40 Tdp1-/-;hTDP1 cells + 20 nM CPT, ATP luminescence, 48 h; Potency, µM (top dose mostly 46.2 µM), for the others: at the highest dose activity change, negative = growth inhibition, most hits filed as inhibitors; hit rate 12% among 420,000; AID 686979, 2013; further: potency means the concentration at half of the fitted maximal effect; on the % scale 0 is the no-effect control and ±100 the full control effect; nearly all actives have a fitted effect of over 55% in size
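Chicken DT40 Tdp1-/- cells complemented with human TDP1, 400 cells/well, exposed to compounds plus 20 nM camptothecin for at least 48 h at 37 C; viability read as ATP content by CellTiter-Glo luminescence.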
DT40 TDP1 no CPT – qHTS for Inhibitors of human tyrosyl-DNA phosphodiesterase 1 (TDP1): qHTS in cells in absence of CPT; DT40 Tdp1-/- hTDP1 cells, no CPT, ATP luminescence, 48 h; Potency, µM (top dose mostly 46.2 µM), without a hit: top-dose activity change, negative = growth inhibition, actives largely listed as inhibitors; hit rate 15% among 420,000; AID 686978, 2013; further: potency means the concentration at half of the fitted maximal effect; on the % scale 0 is the no-effect control and ±100 the full control effect; nearly all actives have a fitted effect of over 55% in size
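Luminescent ATP content (CellTiter-Glo) served as the growth readout. Knockout chicken DT40 cells expressing human TDP1 were exposed to compounds without camptothecin for a minimum 48 hr at 37 °C.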
TGFb confirm – qHTS for Inhibitors of TGF-b: Confirmation of Cherry Picks; shares compounds with TGFb SMAD3 inh; HepG2 CAGA-GFP TGF-b reporter, GFP fluorescence, 18 h; cells stimulated with TGF-beta, 500 pg/mL; Potency, µM (top dose mostly 46.1 µM), inactives show at the highest dose activity, negative = inhibition, hits mostly inhibitors; hit rate 63% among 1,600; AID 720534, 2013; further: potency means the concentration at half of the fitted maximal effect; on the % scale 0 is the no-effect control and ±100 the full control effect; nearly all actives have a fitted effect of over 65% in size
HepG2 tox-2 – qHTS for Inhibitors of TGF-b: Cytotox Counterscreen for Cherry Picks; shares compounds with TGFb SMAD3 inh; HepG2 CAGA-GFP viability, ATP luminescence, 18 h; cells stimulated with TGF-beta, 500 pg/mL; Potency, µM (doses to about 46.1 µM), for inactives: top-dose activity, negative = cytotoxicity, actives largely listed as inhibitors; hit rate 27% among 1,600; AID 720535, 2013; further: potency means the concentration at half of the fitted maximal effect; on the % scale 0 is the no-effect control and ±100 the full control effect; nearly all actives have a fitted effect of over 70% in size
CCL64 TGFb inh – qHTS for Inhibitors of TGF-b: CCL64 Cells Orthogonal Assay for Cherry Picks. shares compounds with TGFb SMAD3 inh. CCL64 CAGA-GFP reporter, TGF-b stimulated, GFP fluorescence, 18 h. Potency, µM (top dose mostly 46.1 µM), for inactives: top-dose activity, negative = inhibition, actives largely listed as inhibitors. hit rate 41% among 1,600. AID 720536, 2013; further: potency means the concentration at half of the fitted maximal effect; nearly all actives have a fitted effect of over 65% in size
COP TGFb inh – qHTS for Inhibitors of TGF-b: Hit Validation in HepG2 Cells using COP promoter | shares compounds with TGFb SMAD3 inh | HepG2 COP-GFP TGF-b reporter, GFP fluorescence, 18 h; cells stimulated by added recombinant TGF-beta | Potency, µM (doses to about 46.1 µM), for the others: at the top dose activity, negative = inhibition, actives largely listed as inhibitors | hit rate 3% among 1,600 | AID 720537, 2013; further: potency means the concentration at half of the fitted maximal effect; nearly all actives have a fitted effect of over 70% in size
* hit, by the source's call; i = inactive; u = inconclusive; x = not tested or not shown; [ ] = dose if it differs, or a comment. The list is not random: actives were taken first. Their share in the collection is about 18%. Unless noted, the call rests on the fitted dose curve; in most records, active means well fitted curve in the direction sought with a large enough effect; inconclusive means small, poorly fitted or top-dose-only effect, or another doubt; inactive means no such curve, though single readings can be large; an effect the other way counts as inactive or inconclusive.

SMILES | HepG2 tox-1 | TDP1 inh | TGFb SMAD3 inh | IL-1B inflam inh | DT40 TDP1 CPT | DT40 TDP1 no CPT | TGFb confirm | HepG2 tox-2 | CCL64 TGFb inh | COP TGFb inh
COc1ccc(/C=C2/CSC/C(=C/c3ccc(OC)c(OC)c3)C2=O)cc1OC | -3% | x | 6.3µM* | -117* | 4.1µM* | 2.9µM* | 1.3µM* | 3.3µM* | 2.3µM* | 9%
COc1ccc2c(c1)c1c(c(=O)n(-c3ccc(F)c(Cl)c3)c(=O)n1CC(N)=O)n2C | -12% | 6% | 3% | x | -23% | -9% | x | x | x | x
Cc1ccc(-c2csc(N(CCO)CCCn3c(C(F)(F)F)nc4cc(C(F)(F)F)ccc43)n2)cc1 | -12% | x | 7.1µM* | 25 | u | u | 21µM* | -25% | u | -4%
Cc1cc(C)nc(/N=C(\N)Nc2ccc(OCc3ccccc3)cc2)n1 | -24% | 3% | 0.25µM* | -93* | 12µM* | 12µM* | 0.18µM* | u | 18µM* | 99%
CCOC(=O)C1CCN(C(c2cccnc2)c2c(NC(=O)c3ccco3)sc(C)c2C)CC1 (centres undefined) | -53% | 10% | 7.9µM* | -29 | 1.6µM* | 1.8µM* | 21µM* | u | u | 18%
CC(C)c1ccccc1NC(=O)Cn1c(/C=C/c2ccccc2)nc2ccccc21 | 13µM* | x | 10µM* | -7 | 18µM* | u | -24% | u | u | -10%
COc1cccc(C(=O)N2CCN(Cc3nc(CC4CC4)no3)CC2)c1 | 4% | x | -12% | 10 | -22% | 4% | x | x | x | x
CC(C)c1ccc(N2C(=O)N(Cc3cccc([N+](=O)[O-])c3)c3ccccc3S2(=O)=O)cc1 | -18% | 3% | -18% | x | u | u | x | x | x | x
COc1ccc(CC2C(=O)NC(C)C(=O)N(C)C3Cc4ccc(cc4)Oc4cc(ccc4O)CC(C(=O)NC(C)C(=O)NC(C)C(=O)N2C)N(C)C3=O)cc1 (centres undefined) | 11% | x | -107% | -100* | 0.018µM* | 0.16µM* | 0.018µM* | 0.21µM* | 0.021µM* | -8%
CC(C)=C1C2CCC1C1C(=O)N(c3ccc4c(c3)OCO4)C(=O)C21 (centres undefined) | -8% | -1% | -9% | 1 | -5% | -25% | x | x | x | x
CC1CCN(C(=O)c2[nH]cnc2C(=O)NCc2ccccc2)CC1 | 3% | 1% | u | 10 | 12% | -2% | -7% | 4% | 1% | -2%
CC(OC(=O)Cc1ccc(F)cc1)C(=O)NCc1ccc2c(c1)OCO2 (centres undefined) | -5% | 3% | u | 9 | -3% | -13% | -28% | 2% | 8% | 6%
OCC1OC(n2cnc3c(NCc4ccco4)ncnc32)C(O)C1O (centres undefined) | -88% | 3% | 5µM* | u | 2.3µM* | 2.1µM* | 5.8µM* | 18µM* | 12µM* | 33%
CCOc1ccc(N(CC(=O)Nc2ccccc2OCC)S(=O)(=O)c2c(C)noc2C)cc1 | -12% | 3% | 5µM* | 53 | 5.2µM* | 3.3µM* | 6.5µM* | 8% | 4.1µM* | -19%
CCOc1ccc(CCN2C(=S)N([C@@H](Cc3ccc(O)cc3)CN3CCC[C@@H]3CN3C(=S)NC[C@@H]3CC(C)C)C[C@@H]2Cc2ccccc2)cc1 | -10% | x | u | -16 | 4.6µM* | 5.2µM* | u | -3% | u | 15%
O=C(CN1CCN(c2cccc(C(F)(F)F)c2)CC1)Nc1cccc(C(F)(F)F)c1 | -18% | -7% | u | 8 | -96% | 1% | x | x | x | x
COc1ccc(NC(=S)N2CCN(C(c3ccccc3)c3ccccc3)CC2)cc1OC | 2% | 3% | 1% | 0 | -27% | -27% | x | x | x | x
CCOC(=O)Nc1cccc2ccccc12 | -1% | 1% | -19% | 11 | 5% | -8% | x | x | x | x
O=C(Nc1ccc(S(=O)(=O)N2CCOCC2)cc1)c1ccc([N+](=O)[O-])o1 | -180% | x | 6.3µM* | -100* | 1µM* | 2.6µM* | 3.3µM* | 13µM* | 12µM* | u
CCOc1ccc(S(=O)(=O)N2CN(c3cccc(C(C)=O)c3)c3nc4ccccc4nc32)cc1 | -4% | 0% | -3% | 15 | -2% | -3% | x | x | x | x
CCn1nc(C(=O)Nc2cccc(S(=O)(=O)N3CCCC3)c2)c2ccccc2c1=O | -21% | 0% | 3% | -15 | u | u | x | x | x | x
O=C1C(Cl)=C(Nc2ccc3cn[nH]c3c2)C(=O)c2ccccc21 | 1.1µM* | 9% | 0.63µM* | -99* | 1.6µM* | 2.1µM* | 1.6µM* | 3.3µM* | 4.6µM* | 6.5µM*
CCNc1nnc(SCC(=O)NC2CCCCCC2)s1 | 2% | 7% | -5% | -4 | -24% | -7% | x | x | x | x
Cc1cnc(CNc2ccnc(-c3ccoc3)n2)cn1 | x | x | x | x | 11% | 12% | x | x | x | x
CCCSc1nc2c(c(=O)[nH]1)C(c1ccc(O)c(OCC)c1)CC(=O)N2 (centres undefined) | -3% | -4% | -2% | x | -16% | -13% | x | x | x | x
COc1cccc(CNc2nn[nH]n2)c1OC | 1% | -3% | -3% | 0 | 8% | 4% | x | x | x | x

Source: PubChem BioAssay (National Center for Advancing Translational Sciences (NCATS))
